Most compounds without a hit are left out; they make up all but 13% or so of the library.
LMNA splice mod: qHTS Assay for Modulators of Lamin A Splicing; HeLa LMNA splicing GFP/RFP minigene ratio, 48 h; Potency, µM (titrated, usually from 46.1 µM), inactives show top-dose ratio change, negative = inhibition, usual class: inhibitors; hit rate 0.01% among 200,000; AID 1487, 2009; active = well fitted inhibition curve with a large enough effect in the signal ratio, with a control signal flat, not every such curve was filed as active; inconclusive = small, poorly fitted or top-dose-only effect, or effect the other way, or a change in a side signal; the % refers to the signal ratio; note: potency is the fitted concentration of half-maximal effect; % is set by controls: 0 for no effect and ±100 for the full control effect
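S3 HeLa stable clones carrying a lamin A-EGFP splicing minigene plus DsRed2 were seeded at 600 cells/well in Opti-MEM with 2% FBS, pin-dosed and incubated 48 h at 37°C. Acumen cytometry (488 nm) gave the GFP/RFP total-intensity ratio.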
G9a block: qHTS Assay for Inhibitors of Histone Lysine Methyltransferase G9a | hit rate 8.8% among 350,000 | G9a H3K9 monomethylation, AlphaScreen, 2 h | Potency, µM (series often up to 102 µM), without a hit: at the highest dose activity, negative = inhibition, usual class: inhibitors | Histone-lysine N-methyltransferase EHMT2 (Homo sapiens), Q96KQ7 | AID 504332, 2011; note: potency is the fitted concentration of half-maximal effect; % is set by controls: 0 for no effect and ±100 for the full control effect; nearly all actives have a fitted effect of over 75% in size
Target sequence (Q96KQ7 913-1193 limits assumed): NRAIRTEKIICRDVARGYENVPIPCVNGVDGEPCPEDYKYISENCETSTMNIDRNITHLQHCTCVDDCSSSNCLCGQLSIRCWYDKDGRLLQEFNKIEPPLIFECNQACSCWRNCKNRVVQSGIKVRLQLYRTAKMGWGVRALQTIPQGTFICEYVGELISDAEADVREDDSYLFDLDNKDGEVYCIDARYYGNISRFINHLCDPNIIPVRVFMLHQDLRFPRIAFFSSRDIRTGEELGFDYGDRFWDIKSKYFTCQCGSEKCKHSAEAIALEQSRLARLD
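AlphaScreen detection with an anti-monomethyl H3K9 antibody quantified product after a 2 h room-temperature reaction containing 500 nM biotinylated H3K9 peptide, 20 µM SAM and 20 nM enzyme, which had been preincubated 15 min with compound.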
ALDH1A1 block: qHTS Assay for Inhibitors of Aldehyde Dehydrogenase 1 (ALDH1A1); Aldehyde dehydrogenase 1A1 (Homo sapiens), P00352; Potency, µM (doses to about 75.3 µM), without a hit: at the highest dose activity, negative = inhibition, most hits filed as inhibitors; Purified ALDH1A1, NADH fluorescence, propionaldehyde substrate; hit rate 7.3% among 220,000; active = well fitted inhibition curve with a large enough effect, not every such curve was filed as active; inconclusive = small, poorly fitted or top-dose-only effect, or another doubt; inactive = no such curve, though single readings can be large or run the other way;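 note: potency is the fitted concentration of half-maximal effect; plate controls were no enzyme wells and a reference inhibitor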
JMJD2E inh: qHTS Assay for Inhibitors of Human Jumonji Domain Containing 2E (JMJD2E). hit rate 1.6% among 230,000. Lysine-specific demethylase 4E (Homo sapiens), B2RXH2. JMJD2E catalytic domain, FDH-coupled NADH fluorescence (FDH is formaldehyde dehydrogenase). Potency, µM (titrated, usually from 57.1 µM), without a hit: at the top dose activity change, negative = inhibition, usual class: inhibitors; active = well fitted inhibition curve with a large enough effect, not every such curve was filed as active; inconclusive = small, poorly fitted or top-dose-only effect, or another doubt; inactive = no such curve, though single readings can be large or run the other way;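 note: potency is the fitted concentration of half-maximal effect; 0% = wells with enzyme and -100% = buffer wells without enzyme; nearly all actives have a fitted effect of over 50% in size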
Target sequence (B2RXH2 1-337 limits assumed): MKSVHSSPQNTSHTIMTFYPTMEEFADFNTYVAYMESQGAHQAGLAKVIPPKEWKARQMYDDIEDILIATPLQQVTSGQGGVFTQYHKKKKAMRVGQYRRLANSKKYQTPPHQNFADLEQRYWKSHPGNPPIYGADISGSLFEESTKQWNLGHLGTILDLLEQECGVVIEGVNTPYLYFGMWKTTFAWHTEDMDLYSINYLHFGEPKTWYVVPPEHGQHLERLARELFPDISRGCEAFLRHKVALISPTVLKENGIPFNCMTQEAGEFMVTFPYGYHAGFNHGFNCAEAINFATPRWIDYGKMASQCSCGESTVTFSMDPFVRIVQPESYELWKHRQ
Sfp inh: qHTS Assay for Inhibitors of Bacillus subtilis Sfp phosphopantetheinyl transferase (PPTase); Potency, µM, without a hit: largest response in the series, negative = inhibition, actives largely listed as inhibitors; hit rate 3.5% among 310,000; Biochemical Sfp PPTase activity, qHTS; 4'-phosphopantetheinyl transferase ffp (Bacillus subtilis), Q9F4F7;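 note: the enzyme is Sfp with the accession as filed and its product quenches rhodamine fluorescence; potency is the fitted concentration of half-maximal effect; 0% = enzyme reaction without inhibitor and -100% = no enzyme wells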
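Fluorescence-quenching assay: 15 nM Sfp-PPTase preincubated 15 min at room temperature with compound, then 5 uM rhodamine-CoA and 12.5 uM BHQ-2-labelled YbbR peptide added. Fluorescence (ex 525/em 598 nm) read at start and after 30 min; difference gives rate.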
miR-21 act: qHTS Assay for Modulators of miRNAs and/orActivators of miR-21; 340,000 tested, under 10 active; AID 2288, 2010; HeLa miR-21 FLuc reporter, luciferase, 48 h; Potency, µM (titrated, usually from 38.3 µM), for inactives: at the top dose activity change, positive = activation, hits mostly activators;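 note: % of control where 0% means no effect; miR-21 action dims this reporter so a rising signal means less miR-21 action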
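HeLa cells stably expressing CMV-driven firefly luciferase with a downstream miR-21 binding sequence, endogenously expressing miR-21, were treated with titrations (up to about 40uM final) for 48 hours at 37 degree Celsius. Luciferase luminescence was read after lysis.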
Numbers without * were called inactive; [ ] = another dose, or the depositor's remark. Unless noted, calls come from the whole dose curve; as a rule, active = well fitted curve in the direction sought with a large enough effect; inconclusive = small, poorly fitted or top-dose-only effect, or another doubt; inactive = no such curve, though single readings can be large; an effect the other way counts as inactive or inconclusive.

CCc1nnc(NS(=O)(=O)c2ccc(NC(=O)/C=C/C(=O)O)cc2)s1 was read as Sfp inh 50µM* and miR-21 act 1%.
Screening COc1ccc(CNC(=O)Cc2nn(C)c(=O)c3ccccc23)cc1 returned LMNA splice mod 14%, G9a block 8%, ALDH1A1 block 0%, JMJD2E inh 4%, Sfp inh 5% and miR-21 act 16%.
O=C(Nc1ccc(OC(F)F)cc1)c1cc(S(=O)(=O)N2CCOCC2)ccc1F was read as G9a block 20%, Sfp inh 8% and miR-21 act 3%.
CCC1(CC)NC(=O)N(CC(=O)Nc2ccc(S(=O)(=O)N3CCOCC3)cc2)C1=O was read as G9a block 4%, ALDH1A1 block inconclusive, JMJD2E inh 7%, Sfp inh 19% and miR-21 act -2%.
`S=C1SCN(Cc2ccccc2)CN1Cc1ccccc1` gave LMNA splice mod inconclusive, G9a block 183%, Sfp inh -10% and miR-21 act 9%.
CO/N=C/C(=N\Nc1ccc(OC)cc1)C(=O)c1ccc(OC)cc1 was read as LMNA splice mod -1%, G9a block 35µM*, ALDH1A1 block 11%, JMJD2E inh 8%, Sfp inh inconclusive and miR-21 act 1%.
O=C(CCc1nc(-c2ccccc2)no1)Nc1cccnc1 was read as G9a block 56µM*, Sfp inh 5% and miR-21 act -8%.
`COC(=O)C1=C(C)NC(=O)NC1c1ccc(-c2ccc(Cl)cc2)o1` (stereo unspecified) gave LMNA splice mod 5%[46 µM], G9a block inconclusive, ALDH1A1 block 11µM*, JMJD2E inh 0%, Sfp inh -7% and miR-21 act -9%.
Cc1ccc(-c2cnc3n2CCCCC3)cc1 was read as LMNA splice mod -17%[46 µM], G9a block -1%, ALDH1A1 block 6%, JMJD2E inh -9%, Sfp inh 30% and miR-21 act -9%.
`COc1ccc(S(=O)(=O)NCCSCc2cccs2)cc1` gave LMNA splice mod -7%, G9a block inconclusive, ALDH1A1 block 1µM*, JMJD2E inh 2%, Sfp inh 22% and miR-21 act -2%.
Screening Cc1cc(C)c2c(=O)n(CC(=O)Nc3ccc(Br)c(C)c3)sc2n1 returned G9a block 0.32µM*, JMJD2E inh inconclusive, Sfp inh 3.2µM* and miR-21 act 17%.
For Cc1ccc(C(=O)N/C(=C/c2ccco2)C(=O)NCC2CCCO2)cc1 (stereo unspecified) the results were LMNA splice mod 0%, G9a block 5%[59 µM], ALDH1A1 block inconclusive, JMJD2E inh -16%, Sfp inh 8% and miR-21 act -6%.
CCN1CCN(CCOCCOc2ccccc2)CC1 was read as Sfp inh 50µM* and miR-21 act 1%.
Screening Cc1ccc2c(c1)c1c3n2CCN[C@H]3CCC1 returned LMNA splice mod inconclusive, G9a block inconclusive, ALDH1A1 block 6%, JMJD2E inh inconclusive and Sfp inh -5%.
`Cc1ccccc1-n1nnnc1SC1CCOC1=O` (stereo unspecified) gave LMNA splice mod inconclusive, G9a block 10%[59 µM], ALDH1A1 block 11µM*, JMJD2E inh 8%, Sfp inh 11% and miR-21 act -2%.
CCOc1ccc(C2C(=O)N(C3CCCCC3)CC(=O)N2Cc2ccccc2OC)cc1OC (stereo unspecified) was read as LMNA splice mod -10%[46 µM], G9a block 14%[59 µM] and miR-21 act -6%.
`CC1(C)CC(=O)C(CS(=O)(=O)c2ccccc2)=C(O)C1` gave G9a block inconclusive, Sfp inh 50µM* and miR-21 act 0%.
O=C(CC1C(=O)OCCN1Cc1ccccc1)Nc1cccc(C(F)(F)F)c1 (stereo unspecified) was read as G9a block -60%[59 µM] and miR-21 act 1%.
`COc1ccc(S(=O)(=O)N(C(=O)C(C)C)c2ccc3oc(=O)sc3c2)cc1` gave LMNA splice mod inconclusive, G9a block 7.9µM*, ALDH1A1 block inconclusive, JMJD2E inh -8%, Sfp inh inconclusive and miR-21 act 0%.
COc1ccccc1-c1noc(CCCC(=O)Nc2cccc(C(F)(F)F)c2)n1 was read as LMNA splice mod 7%[46 µM], G9a block 12%[59 µM] and miR-21 act -4%.
Screening COCCNC(=O)C(=O)NCC1OCCCN1S(=O)(=O)c1cccs1 (stereo unspecified) returned LMNA splice mod -15%, G9a block -1%[59 µM], ALDH1A1 block 18µM*, JMJD2E inh 8%, Sfp inh 6% and miR-21 act -1%.
For CCN(CC)CCOc1ccc(Br)cc1 the results were LMNA splice mod -2%, G9a block 13µM*, ALDH1A1 block -6%, JMJD2E inh 4%, Sfp inh -20% and miR-21 act -5%.
For Cc1ccc(N2CCN(C(=O)CCS(=O)(=O)c3cc4c(cc3Cl)NC(=O)CO4)CC2)c(C)c1 the results were LMNA splice mod 5%[46 µM], G9a block -27%[59 µM] and miR-21 act 21%.
Screening O=c1[nH]c2cc3c(cc2cc1CN(Cc1cccnc1)Cc1nnnn1Cc1ccco1)OCCO3 returned LMNA splice mod -16%, G9a block inconclusive, ALDH1A1 block inconclusive, JMJD2E inh inconclusive, Sfp inh 16µM* and miR-21 act -9%.
COc1ccc(C(=O)Oc2ccc3oc(=O)sc3c2)cc1 was read as LMNA splice mod 2%, G9a block inconclusive, ALDH1A1 block inconclusive, JMJD2E inh -12%, Sfp inh 50µM* and miR-21 act -5%.
For O=C1C=CC(=O)C(C2=C3C(=O)N(CCc4ccccc4)CC(=O)N3CCC2)=C1 the results were LMNA splice mod inconclusive, G9a block 1.3µM*, ALDH1A1 block 2.2µM*, JMJD2E inh inconclusive, Sfp inh 1µM* and miR-21 act inconclusive.
Cc1ccc(-c2nnn3c2nc(NCC(C)c2ccccc2)c2ccccc23)cc1 (stereo unspecified) was read as G9a block 4%[59 µM] and miR-21 act -30%.
`Nc1nnc(-c2cc3c(ccc4ccccc43)oc2=O)s1` gave LMNA splice mod inconclusive, G9a block 18%, ALDH1A1 block inconclusive, JMJD2E inh inconclusive, Sfp inh -22% and miR-21 act -18%.
COc1cccc(/C=N/NC(=O)C(C)n2nnc3ccccc32)c1 (stereo unspecified) was read as LMNA splice mod 7%, G9a block 5%[59 µM], ALDH1A1 block 8%, JMJD2E inh -10%, Sfp inh -1% and miR-21 act 0%.

High-throughput results: PubChem BioAssay, National Center for Advancing Translational Sciences (NCATS)
